Experiments:
Assay in all cases: DAPPL (digital affinity profiling via proximity ligation, sequencing); 10 mM Tris-HCl pH 7.5, 50 mM NaCl, 1 mM DTT, 4% glycerol, room temperature, 30 min; GST-TFs on glutathione beads, 16-mer random dsDNA library, 0.1% formaldehyde crosslink after washing; high values mean tight binding
Settings in all cases: protein: recombinant; tags: N-terminal GST; dsDNA, one strand shown
ELK1 = target: T1, ELK1 (Homo sapiens, UniProt P19419 1-428)
T1 sequence: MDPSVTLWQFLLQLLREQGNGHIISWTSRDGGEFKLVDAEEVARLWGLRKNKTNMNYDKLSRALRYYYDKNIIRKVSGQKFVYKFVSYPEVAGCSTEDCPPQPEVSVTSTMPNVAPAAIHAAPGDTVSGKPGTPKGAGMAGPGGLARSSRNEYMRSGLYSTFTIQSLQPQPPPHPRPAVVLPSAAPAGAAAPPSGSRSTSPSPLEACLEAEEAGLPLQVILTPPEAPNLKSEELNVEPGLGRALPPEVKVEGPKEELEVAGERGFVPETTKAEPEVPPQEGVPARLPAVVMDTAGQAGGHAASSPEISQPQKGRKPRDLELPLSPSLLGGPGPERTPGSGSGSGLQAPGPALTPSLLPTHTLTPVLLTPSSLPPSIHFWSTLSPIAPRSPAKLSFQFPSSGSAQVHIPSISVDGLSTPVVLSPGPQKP
Method in brief: (§1)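 GST fusions of human transcription factors were expressed in yeast and captured with glutathione beads. Once given DNA barcodes and pooled alongside a tag-only sample, they were incubated for 30 min at room temperature with 200 nmole of a random double-stranded 16-mer DNA library in Tris/NaCl/DTT/glycerol buffer, then washed, crosslinked (0.1% formaldehyde), proximity-ligated, PCR-amplified and sequenced on an Illumina NextSeq500. The binding signal of each hexamer is its read frequency for a factor divided by its frequency for the tag-only sample.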

GABPA = target: T2, GABPA (Homo sapiens, UniProt Q06546 1-454)
T2 sequence: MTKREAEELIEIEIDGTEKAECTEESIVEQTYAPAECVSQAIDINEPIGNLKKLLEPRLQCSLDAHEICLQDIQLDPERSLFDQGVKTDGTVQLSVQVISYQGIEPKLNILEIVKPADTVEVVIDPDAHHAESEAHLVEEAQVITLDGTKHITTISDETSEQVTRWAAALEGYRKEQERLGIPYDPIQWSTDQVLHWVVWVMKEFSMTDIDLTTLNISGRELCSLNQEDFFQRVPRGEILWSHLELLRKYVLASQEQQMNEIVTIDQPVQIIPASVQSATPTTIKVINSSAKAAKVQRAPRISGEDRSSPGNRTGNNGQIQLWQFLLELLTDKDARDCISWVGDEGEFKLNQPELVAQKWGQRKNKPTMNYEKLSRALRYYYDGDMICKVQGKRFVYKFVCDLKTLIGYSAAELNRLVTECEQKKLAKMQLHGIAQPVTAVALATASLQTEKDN
Method in brief: as §1

ERG = target: T3, ERG (Homo sapiens, UniProt P11308 1-479)
T3 sequence: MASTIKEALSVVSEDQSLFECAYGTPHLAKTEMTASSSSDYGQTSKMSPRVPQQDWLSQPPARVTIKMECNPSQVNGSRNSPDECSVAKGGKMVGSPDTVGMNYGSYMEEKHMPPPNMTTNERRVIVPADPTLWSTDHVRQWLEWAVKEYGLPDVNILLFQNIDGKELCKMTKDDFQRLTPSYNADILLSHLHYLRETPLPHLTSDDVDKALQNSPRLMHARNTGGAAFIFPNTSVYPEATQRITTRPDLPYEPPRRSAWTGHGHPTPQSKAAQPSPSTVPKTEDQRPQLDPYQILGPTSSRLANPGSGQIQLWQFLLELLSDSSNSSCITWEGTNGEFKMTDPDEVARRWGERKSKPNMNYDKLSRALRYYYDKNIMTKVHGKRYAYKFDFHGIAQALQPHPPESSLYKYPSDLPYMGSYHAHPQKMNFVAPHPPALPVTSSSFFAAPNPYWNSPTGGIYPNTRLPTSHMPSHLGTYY
Method in brief: as §1

ELF1 = ELF1 (Homo sapiens, UniProt P32519 1-619)
Method in brief: as §1

SPIC = target: T4, SPIC (Homo sapiens, UniProt Q8N5J4 1-248)
T4 sequence: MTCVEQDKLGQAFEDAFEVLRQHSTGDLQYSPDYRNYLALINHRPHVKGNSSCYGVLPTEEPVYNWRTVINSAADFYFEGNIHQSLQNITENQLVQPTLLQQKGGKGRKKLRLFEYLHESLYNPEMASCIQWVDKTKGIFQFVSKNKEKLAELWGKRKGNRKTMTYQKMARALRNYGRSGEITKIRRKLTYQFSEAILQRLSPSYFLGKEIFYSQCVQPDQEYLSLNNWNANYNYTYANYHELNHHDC
Method in brief: as §1

ELF4 = ELF4 (Homo sapiens, UniProt Q99607 1-663)
Method in brief: as §1

ELK4 = target: T5, ELK4 (Homo sapiens, UniProt P28324-2 1-405)
T5 sequence: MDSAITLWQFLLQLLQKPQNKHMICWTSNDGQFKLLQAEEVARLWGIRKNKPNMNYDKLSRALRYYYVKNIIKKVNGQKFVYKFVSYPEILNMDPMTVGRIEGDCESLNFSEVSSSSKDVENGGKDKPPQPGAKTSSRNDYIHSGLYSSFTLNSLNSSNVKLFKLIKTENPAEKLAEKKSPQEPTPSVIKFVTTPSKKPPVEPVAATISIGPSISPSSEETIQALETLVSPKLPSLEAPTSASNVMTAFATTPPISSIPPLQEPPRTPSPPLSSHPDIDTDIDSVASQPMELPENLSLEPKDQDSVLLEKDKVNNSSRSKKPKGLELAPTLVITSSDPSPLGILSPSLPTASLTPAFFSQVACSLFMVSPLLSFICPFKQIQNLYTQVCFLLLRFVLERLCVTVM
Method in brief: as §1

ETS2 = target: T6, ETS2 (Homo sapiens, UniProt P15036 1-469)
T6 sequence: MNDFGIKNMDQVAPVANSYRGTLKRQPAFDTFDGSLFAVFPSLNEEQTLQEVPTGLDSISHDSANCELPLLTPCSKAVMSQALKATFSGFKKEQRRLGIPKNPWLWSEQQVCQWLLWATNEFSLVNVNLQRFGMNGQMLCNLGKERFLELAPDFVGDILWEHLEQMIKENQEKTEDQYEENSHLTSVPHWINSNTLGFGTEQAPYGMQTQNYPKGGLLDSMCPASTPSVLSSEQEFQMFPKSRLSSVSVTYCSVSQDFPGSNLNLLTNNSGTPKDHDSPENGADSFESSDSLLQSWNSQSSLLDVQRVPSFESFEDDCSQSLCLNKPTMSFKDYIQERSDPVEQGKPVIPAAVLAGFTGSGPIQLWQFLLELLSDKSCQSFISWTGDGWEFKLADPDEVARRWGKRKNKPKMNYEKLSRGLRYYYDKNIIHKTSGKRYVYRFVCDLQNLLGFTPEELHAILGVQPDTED
Method in brief: as §1

SPDEF = target: T7, SPDEF (Homo sapiens, UniProt O95238 1-335)
T7 sequence: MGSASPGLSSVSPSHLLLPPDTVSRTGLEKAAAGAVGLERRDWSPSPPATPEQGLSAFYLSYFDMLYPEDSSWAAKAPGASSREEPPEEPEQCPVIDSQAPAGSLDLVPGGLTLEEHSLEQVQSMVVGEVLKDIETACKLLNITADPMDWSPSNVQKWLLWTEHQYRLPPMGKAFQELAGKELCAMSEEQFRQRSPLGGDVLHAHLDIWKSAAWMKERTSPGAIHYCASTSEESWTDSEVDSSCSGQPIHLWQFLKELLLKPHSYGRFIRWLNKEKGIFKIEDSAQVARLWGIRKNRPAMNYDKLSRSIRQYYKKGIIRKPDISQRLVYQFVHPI
Method in brief: as §1

ETV7 = target: T8, ETV7 (Homo sapiens, UniProt Q9Y603 1-341)
T8 sequence: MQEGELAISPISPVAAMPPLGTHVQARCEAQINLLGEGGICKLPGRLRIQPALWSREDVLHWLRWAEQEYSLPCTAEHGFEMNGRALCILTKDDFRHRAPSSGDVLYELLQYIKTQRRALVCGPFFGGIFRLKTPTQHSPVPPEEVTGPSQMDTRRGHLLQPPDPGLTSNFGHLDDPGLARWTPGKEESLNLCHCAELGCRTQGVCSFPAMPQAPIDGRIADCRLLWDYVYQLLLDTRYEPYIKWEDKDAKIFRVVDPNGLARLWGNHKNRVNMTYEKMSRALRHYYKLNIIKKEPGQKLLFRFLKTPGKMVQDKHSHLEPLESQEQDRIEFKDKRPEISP
Method in brief: as §1

ETV3 = target: T9, ETV3 (Homo sapiens, UniProt P41162-2 1-143)
T9 sequence: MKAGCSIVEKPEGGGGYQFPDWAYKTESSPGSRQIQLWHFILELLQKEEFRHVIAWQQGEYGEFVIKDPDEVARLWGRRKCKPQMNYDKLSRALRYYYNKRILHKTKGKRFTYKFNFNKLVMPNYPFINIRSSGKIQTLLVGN
Method in brief: as §1

EHF = target: T10, EHF (Homo sapiens, UniProt Q9NZC4 1-300)
T10 sequence: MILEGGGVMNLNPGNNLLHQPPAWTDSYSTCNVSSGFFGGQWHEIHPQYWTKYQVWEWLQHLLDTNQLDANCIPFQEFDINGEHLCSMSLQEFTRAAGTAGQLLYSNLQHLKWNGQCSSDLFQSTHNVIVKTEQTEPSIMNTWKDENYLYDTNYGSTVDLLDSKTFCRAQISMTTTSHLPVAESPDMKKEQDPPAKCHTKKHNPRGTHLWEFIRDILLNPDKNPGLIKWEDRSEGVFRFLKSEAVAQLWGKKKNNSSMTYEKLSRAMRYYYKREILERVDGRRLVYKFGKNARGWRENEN
Method in brief: as §1

SPIB = SPIB (Homo sapiens, UniProt Q01892 1-262)
Method in brief: as §1

ELK3 = target: T11, ELK3 (Homo sapiens, UniProt P41970 1-407)
T11 sequence: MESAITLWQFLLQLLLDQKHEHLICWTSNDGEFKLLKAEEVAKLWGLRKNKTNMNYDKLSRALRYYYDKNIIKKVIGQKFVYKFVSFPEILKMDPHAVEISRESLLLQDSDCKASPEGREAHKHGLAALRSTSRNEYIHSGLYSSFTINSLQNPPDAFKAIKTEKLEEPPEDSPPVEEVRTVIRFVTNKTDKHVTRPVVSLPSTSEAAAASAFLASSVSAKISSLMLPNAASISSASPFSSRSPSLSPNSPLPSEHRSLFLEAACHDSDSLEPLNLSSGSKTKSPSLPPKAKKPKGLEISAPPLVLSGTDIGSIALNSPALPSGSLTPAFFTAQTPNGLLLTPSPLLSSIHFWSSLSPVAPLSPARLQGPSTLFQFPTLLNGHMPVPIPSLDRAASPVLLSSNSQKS
Method in brief: as §1

ERF = target: T12, ERF (Homo sapiens, UniProt P50548 1-548)
T12 sequence: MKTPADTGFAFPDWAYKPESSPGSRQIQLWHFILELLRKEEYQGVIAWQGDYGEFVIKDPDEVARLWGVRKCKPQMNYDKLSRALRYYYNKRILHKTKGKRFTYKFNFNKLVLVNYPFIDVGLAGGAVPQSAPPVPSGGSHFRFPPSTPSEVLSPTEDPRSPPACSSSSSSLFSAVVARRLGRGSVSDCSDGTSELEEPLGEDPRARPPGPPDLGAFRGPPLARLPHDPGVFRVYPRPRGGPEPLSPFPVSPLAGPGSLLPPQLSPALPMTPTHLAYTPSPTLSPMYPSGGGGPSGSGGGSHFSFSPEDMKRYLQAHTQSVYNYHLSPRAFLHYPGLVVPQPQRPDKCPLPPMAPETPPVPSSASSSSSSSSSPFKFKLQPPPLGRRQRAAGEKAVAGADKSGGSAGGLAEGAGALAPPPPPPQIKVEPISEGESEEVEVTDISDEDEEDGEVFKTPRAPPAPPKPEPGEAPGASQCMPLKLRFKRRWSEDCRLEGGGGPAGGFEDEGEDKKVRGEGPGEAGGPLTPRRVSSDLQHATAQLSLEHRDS
Method in brief: as §1

ETV6 = ETV6 (Homo sapiens, UniProt P41212 1-452)
Method in brief: as §1

Sequence of ELF1 (P32519 whole entry): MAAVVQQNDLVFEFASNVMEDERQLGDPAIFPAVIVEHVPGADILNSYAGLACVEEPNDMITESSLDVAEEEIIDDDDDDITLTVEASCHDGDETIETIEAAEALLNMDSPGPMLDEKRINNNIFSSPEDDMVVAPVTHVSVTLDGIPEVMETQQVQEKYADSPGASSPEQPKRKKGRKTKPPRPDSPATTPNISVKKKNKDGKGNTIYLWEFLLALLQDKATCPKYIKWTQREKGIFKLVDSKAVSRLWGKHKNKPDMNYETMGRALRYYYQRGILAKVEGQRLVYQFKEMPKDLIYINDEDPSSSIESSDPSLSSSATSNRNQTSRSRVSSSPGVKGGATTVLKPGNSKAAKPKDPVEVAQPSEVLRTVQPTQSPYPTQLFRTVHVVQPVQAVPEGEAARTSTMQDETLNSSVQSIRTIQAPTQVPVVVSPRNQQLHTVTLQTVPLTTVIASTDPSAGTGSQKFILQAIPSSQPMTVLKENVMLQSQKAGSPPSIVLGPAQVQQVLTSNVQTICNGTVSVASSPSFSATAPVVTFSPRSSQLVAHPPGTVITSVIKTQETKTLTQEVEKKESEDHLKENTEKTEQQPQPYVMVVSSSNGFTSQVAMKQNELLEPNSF
Sequence of ELF4 (Q99607 whole entry): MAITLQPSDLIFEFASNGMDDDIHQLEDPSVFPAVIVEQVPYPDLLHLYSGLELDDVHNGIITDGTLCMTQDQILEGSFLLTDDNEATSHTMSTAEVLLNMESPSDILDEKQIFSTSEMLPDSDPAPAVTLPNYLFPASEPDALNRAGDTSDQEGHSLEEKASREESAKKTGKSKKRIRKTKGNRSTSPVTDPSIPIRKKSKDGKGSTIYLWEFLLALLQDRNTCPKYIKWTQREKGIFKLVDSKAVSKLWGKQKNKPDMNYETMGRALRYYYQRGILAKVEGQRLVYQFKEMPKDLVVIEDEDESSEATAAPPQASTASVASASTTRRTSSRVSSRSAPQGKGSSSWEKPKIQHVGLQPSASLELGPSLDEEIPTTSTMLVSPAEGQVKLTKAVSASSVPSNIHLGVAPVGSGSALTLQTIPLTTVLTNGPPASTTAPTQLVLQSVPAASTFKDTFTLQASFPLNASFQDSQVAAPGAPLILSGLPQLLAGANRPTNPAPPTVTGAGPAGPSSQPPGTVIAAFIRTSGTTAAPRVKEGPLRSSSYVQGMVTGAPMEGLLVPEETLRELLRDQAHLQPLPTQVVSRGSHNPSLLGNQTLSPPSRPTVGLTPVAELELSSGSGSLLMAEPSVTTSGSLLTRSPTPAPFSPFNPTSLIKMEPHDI
Sequence of SPIB (Q01892 whole entry): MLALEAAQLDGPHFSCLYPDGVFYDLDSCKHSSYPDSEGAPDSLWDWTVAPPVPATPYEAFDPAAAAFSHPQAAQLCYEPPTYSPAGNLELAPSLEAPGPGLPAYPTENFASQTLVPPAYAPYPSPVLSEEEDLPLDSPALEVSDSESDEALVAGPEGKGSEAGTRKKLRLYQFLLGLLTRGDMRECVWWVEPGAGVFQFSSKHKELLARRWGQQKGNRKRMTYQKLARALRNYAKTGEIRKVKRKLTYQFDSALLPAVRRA
Sequence of ETV6 (P41212 whole entry): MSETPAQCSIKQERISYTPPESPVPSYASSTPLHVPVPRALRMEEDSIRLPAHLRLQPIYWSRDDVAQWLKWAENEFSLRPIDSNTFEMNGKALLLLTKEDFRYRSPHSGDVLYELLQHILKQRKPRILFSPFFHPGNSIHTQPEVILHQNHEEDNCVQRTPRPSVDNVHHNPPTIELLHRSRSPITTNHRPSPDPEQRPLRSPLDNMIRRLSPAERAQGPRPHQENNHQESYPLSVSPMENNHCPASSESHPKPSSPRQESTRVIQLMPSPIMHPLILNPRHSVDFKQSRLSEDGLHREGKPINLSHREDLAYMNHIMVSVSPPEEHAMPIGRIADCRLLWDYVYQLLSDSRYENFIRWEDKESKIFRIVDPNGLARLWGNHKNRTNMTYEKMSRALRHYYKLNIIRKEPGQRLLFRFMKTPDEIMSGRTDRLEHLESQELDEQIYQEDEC

Q: TAAGCA was tested. Which binding signal (ELK1) did it give?
A: 1.02 fold enrichment (6-mer frequency, TF over GST control)

Q: And the binding signal (GABPA)?
A: 1.08 fold enrichment (6-mer frequency, TF over GST control)

Q: What about the binding signal (ERG) of the same sequence?
A: 1.01 fold enrichment (6-mer frequency, TF over GST control)

Q: And the binding signal (ELF1)?
A: 1.07 fold enrichment (6-mer frequency, TF over GST control)

Q: And the binding signal (SPIC)?
A: 1.08 fold enrichment (6-mer frequency, TF over GST control)

Q: And the binding signal (ELF4)?
A: 1.03 fold enrichment (6-mer frequency, TF over GST control)

Q: What about the binding signal (ELK4) of the same sequence?
A: 1.09 fold enrichment (6-mer frequency, TF over GST control)

Q: And the binding signal (ETS2)?
A: 1.07 fold enrichment (6-mer frequency, TF over GST control)

Q: What about the binding signal (SPDEF) of the same sequence?
A: 1.06 fold enrichment (6-mer frequency, TF over GST control)

Q: And the binding signal (ETV7)?
A: 1.02 fold enrichment (6-mer frequency, TF over GST control)

Q: What about the binding signal (ETV3) of the same sequence?
A: 1 fold enrichment (6-mer frequency, TF over GST control)

Q: With TTAAGA as the sequence, how does the binding signal (ELK1) read?
A: 1.05 fold enrichment (6-mer frequency, TF over GST control)

Q: And the binding signal (GABPA)?
A: 1.09 fold enrichment (6-mer frequency, TF over GST control)

Q: What about the binding signal (ELF1) of the same sequence?
A: 1.05 fold enrichment (6-mer frequency, TF over GST control)

Q: What about the binding signal (EHF) of the same sequence?
A: 1.05 fold enrichment (6-mer frequency, TF over GST control)

Q: What about the binding signal (SPIB) of the same sequence?
A: 1.07 fold enrichment (6-mer frequency, TF over GST control)

Q: And the binding signal (ELK3)?
A: 1.02 fold enrichment (6-mer frequency, TF over GST control)

Q: What about the binding signal (SPIC) of the same sequence?
A: 1.12 fold enrichment (6-mer frequency, TF over GST control)

Q: What about the binding signal (ELF4) of the same sequence?
A: 1.05 fold enrichment (6-mer frequency, TF over GST control)

Q: What about the binding signal (ERF) of the same sequence?
A: 1.08 fold enrichment (6-mer frequency, TF over GST control)

Q: And the binding signal (SPDEF)?
A: 1.06 fold enrichment (6-mer frequency, TF over GST control)

Q: What about the binding signal (ETV7) of the same sequence?
A: 1.13 fold enrichment (6-mer frequency, TF over GST control)

Q: And the binding signal (ETV3)?
A: 1.05 fold enrichment (6-mer frequency, TF over GST control)

Q: And the binding signal (ETV6)?
A: 1.05 fold enrichment (6-mer frequency, TF over GST control)

Source: publication PMC7862700, “An all-to-all approach to the identification of sequence-specific readers for epigenetic DNA modifications on cytosine”
